Source: PubChem BioAssay
Dicer inh: inhibitors of human Dicer processing of pre-microRNA; AID 1347074; hit rate 6% among 47,000; z-score at 25 µM; Q9UPY3; cat-ELCCA pre-miR-21 Dicer processing, chemiluminescence; hits give high values; in the data active means z-score above about 3, passing the limit was not always enough;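 further: plate controls were vehicle for no effect and no enzyme for full effect; higher signal means more uncleaved substrate so more Dicer inhibition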
Target sequence (Q9UPY3 whole entry, looked up): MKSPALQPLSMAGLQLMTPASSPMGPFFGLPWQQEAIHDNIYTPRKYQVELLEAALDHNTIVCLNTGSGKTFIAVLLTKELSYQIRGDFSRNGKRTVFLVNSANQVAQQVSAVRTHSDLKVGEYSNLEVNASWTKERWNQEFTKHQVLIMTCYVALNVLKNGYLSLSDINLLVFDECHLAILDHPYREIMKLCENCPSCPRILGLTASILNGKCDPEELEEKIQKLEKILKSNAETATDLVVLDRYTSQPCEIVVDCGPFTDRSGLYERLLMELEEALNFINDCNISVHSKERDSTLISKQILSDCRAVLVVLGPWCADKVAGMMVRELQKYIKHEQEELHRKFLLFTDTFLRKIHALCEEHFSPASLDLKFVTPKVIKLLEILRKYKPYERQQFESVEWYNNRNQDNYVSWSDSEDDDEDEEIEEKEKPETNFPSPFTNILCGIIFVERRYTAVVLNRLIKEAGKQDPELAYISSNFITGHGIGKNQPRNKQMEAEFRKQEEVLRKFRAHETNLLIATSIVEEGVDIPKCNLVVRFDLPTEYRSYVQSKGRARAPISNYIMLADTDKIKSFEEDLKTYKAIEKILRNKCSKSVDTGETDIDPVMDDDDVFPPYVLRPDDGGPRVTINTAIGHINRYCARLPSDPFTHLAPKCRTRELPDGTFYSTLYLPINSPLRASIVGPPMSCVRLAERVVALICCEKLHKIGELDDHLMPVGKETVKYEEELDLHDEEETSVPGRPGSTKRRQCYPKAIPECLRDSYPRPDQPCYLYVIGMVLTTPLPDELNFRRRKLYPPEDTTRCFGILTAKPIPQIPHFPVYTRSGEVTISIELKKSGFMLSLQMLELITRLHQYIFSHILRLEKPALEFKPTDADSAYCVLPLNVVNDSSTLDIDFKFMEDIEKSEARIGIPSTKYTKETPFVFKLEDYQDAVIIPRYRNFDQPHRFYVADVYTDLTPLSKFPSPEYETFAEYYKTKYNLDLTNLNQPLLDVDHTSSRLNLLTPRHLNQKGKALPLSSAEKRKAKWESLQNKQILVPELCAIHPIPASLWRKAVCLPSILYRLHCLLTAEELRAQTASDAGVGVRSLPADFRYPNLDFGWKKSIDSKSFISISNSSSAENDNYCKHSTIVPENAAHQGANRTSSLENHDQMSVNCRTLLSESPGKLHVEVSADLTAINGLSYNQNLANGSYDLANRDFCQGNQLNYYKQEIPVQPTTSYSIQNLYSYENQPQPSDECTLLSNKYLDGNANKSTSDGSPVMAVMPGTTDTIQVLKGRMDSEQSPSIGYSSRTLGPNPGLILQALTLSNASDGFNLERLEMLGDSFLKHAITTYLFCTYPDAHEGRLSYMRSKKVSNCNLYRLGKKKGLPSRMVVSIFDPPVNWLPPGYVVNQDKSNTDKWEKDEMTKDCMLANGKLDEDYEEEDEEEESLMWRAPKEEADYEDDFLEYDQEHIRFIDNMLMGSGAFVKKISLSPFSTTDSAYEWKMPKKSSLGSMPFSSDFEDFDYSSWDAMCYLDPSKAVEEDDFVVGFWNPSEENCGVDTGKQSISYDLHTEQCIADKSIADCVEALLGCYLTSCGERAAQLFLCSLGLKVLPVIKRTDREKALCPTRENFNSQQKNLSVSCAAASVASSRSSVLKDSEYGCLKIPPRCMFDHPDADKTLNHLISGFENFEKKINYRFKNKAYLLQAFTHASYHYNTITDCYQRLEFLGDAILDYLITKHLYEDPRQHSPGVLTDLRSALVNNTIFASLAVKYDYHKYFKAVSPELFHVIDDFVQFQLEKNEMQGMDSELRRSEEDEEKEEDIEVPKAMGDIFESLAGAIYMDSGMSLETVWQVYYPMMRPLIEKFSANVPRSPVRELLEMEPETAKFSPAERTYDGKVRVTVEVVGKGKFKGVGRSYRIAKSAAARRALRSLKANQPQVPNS
* hit, by the source's call. Only a selection was taken, and hits are over-represented in it overall.

SMILES | Dicer inh
NC(=O)c1c(NC(=O)c2ccccc2C(=O)O)sc2c1CCCC2 | 0.5
CCN(CC)c1ncc2c(=S)[nH]c(=S)[nH]c2n1 | -0.96
CCOc1cc(C2Nc3ccc(C(=O)c4ccccc4)cc3NC3=C2C(=O)CCC3)ccc1O (stereo unspecified) | -1.3
O=C(NNc1ccccc1C(F)(F)F)NC(=O)c1ccccc1Cl | 0.63
Cc1ccc(C)n1-c1cc([N+](=O)[O-])ccc1N1CCN(S(=O)(=O)c2cn(C)cn2)CC1 | 4.8*
COc1ccc(OC)c(C2C(C(=O)OC(C)C)=C(C)NC3=C2C(=O)CCC3)c1 (stereo unspecified) | -0.27
COc1cccc(OC)c1NC(=O)NC(=O)c1c(OC)c(Cl)cc(Br)c1OC | -0.65
CCOC(=O)C1CCN(C(=S)Nc2c(C)cccc2C)CC1 | -0.56
O=C1SC(Nc2ccccc2Br)C(=O)N1c1ccccc1 (stereo unspecified) | -0.13
NC(=O)C1c2ccccc2Oc2ccccc21 | -0.49
O=C(O)c1c(-c2ccccc2)nnc2ccccc12 | -0.97
COC(=O)c1ccccc1NC(=S)N(N)CCO | -0.19
O=C(Nc1ccc2ccccc2n1)c1ccco1 | -0.75
c1ccc(OCc2nnc3sc(-c4nn5c(COc6ccccc6)nnc5s4)nn23)cc1 | 0.62
Cc1ccc(C)n1-c1ccc(C2(O)CCSc3ccc(F)cc32)cc1 (stereo unspecified) | 4*
COc1cccc(/C=N/NC(=O)C2CCCN(C(=S)NNC3CC4C=CC3C4)CC2)c1O (stereo unspecified) | 3.7*
O=C1CC(c2nc3ccccc3n2CCc2ccccc2)CN1c1ccccc1 (stereo unspecified) | 4.3*
Cc1cc(C)c2c(n1)sc1c(SCc3ccc(F)cc3)ncnc12 | 1
Cc1cc2cc3c(=O)n(C)c(=O)n(C)c3nc2cc1C | 0.47
Cc1nnc(SCC(=O)Nc2sc3c(c2C#N)CCCC3)s1 | 3.4*
Cc1c(C)c(C)c(C(=O)CCC(=O)O)c(C)c1C | -0.67
COc1ccc2c(c1)CCc1sc(NC(=O)c3ccco3)nc1-2 | 3.1*
COc1ccc(/C=N\NS(=O)(=O)c2ccc(-c3nc(C)oc3-c3ccc([N+](=O)[O-])cc3)cc2)cc1OC | -0.33
CC(C)c1ccc(C(=O)CC2(O)C(=O)N(C)c3ccccc32)cc1 (stereo unspecified) | 1.7
Cc1ccc(-c2cc3nc(-c4ccncc4)cc(C(F)(F)F)n3n2)cc1 | -0.26
SMILES | Dicer inh
Cc1ccc(-c2nc3cc(NC(=O)c4ccc([N+](=O)[O-])o4)ccc3o2)cc1 | -0.19
O=c1c2ccccc2c(-c2cccs2)nn1-c1ccccc1 | -0.11
CC(C)(C)OC(=O)C(C)(C)S(=O)(=O)c1ccc(C(F)(F)F)cn1 | -0.91
COc1ccc(OC)c(CN2CCN(S(=O)(=O)c3ccc4ccccc4c3)CC2)c1 | 1.9
CCCc1cc(=O)[nH]c(SCC(=O)N2CCN(C(=O)c3ccc(C)cc3)C2)n1 | -1.3
CCc1ccc2[nH]c(C)c(CN3CCCC3)c(=O)c2c1 | 1.1
COc1ccc(C2Nc3ccccc3NC3=C2C(=O)CC(C)(C)C3)cc1Cn1cc([N+](=O)[O-])cn1 (stereo unspecified) | 1.5
COC(=O)C1=CC(C(=O)c2cccs2)=NN(c2ccccc2)C1C(=O)OC (stereo unspecified) | 61
O=C(O)CCCNc1ncnc2ccccc12 | -0.76
CCn1c(NCc2c(O)ccc3ccccc23)nc2ccccc21 | -0.45
Cc1ccc(Cl)cc1N1C(=O)CC(C)(C)CC1=O | 7.2
O=C1CC(c2cn(Cc3ccccc3)c3ccccc23)C(=O)N1c1ccc(O)cc1 (stereo unspecified) | 5.6*
O=C(Cn1cnc2c(cnn2-c2ccccc2)c1=O)c1ccc(Cl)cc1 | -0.65
Cc1cc(OC(=O)c2c(Cl)cccc2Cl)c(Cl)c(C)c1Cl | -0.31
COc1ccc(C(=O)Cc2c(O)c3ccccc3oc2=O)cc1 | -0.04
CC1(C)NC(=O)N(CC(O)COc2ccc(F)cc2)C1=O (stereo unspecified) | 0.15
COc1ccc(-c2cc(=O)c3ccc(O)cc3o2)cc1 | 0.66
COc1ccc(NC(=O)OC(C)C)cc1 | 3.5*
O=c1c(-c2cccc(Cl)c2)c(C(F)(F)F)oc2cc(O)ccc12 | -1.3
CCOC(=O)c1cc(C(=O)OC)c(C)nc1N1CCC(NC2CCCCC2O)CC1 (stereo unspecified) | -0.23
Cc1ccc(CN2C(=O)C(O)(CC(=O)c3ccncc3)c3cc(Cl)ccc32)cc1 (stereo unspecified) | 5*
COC(=O)C1=C(C)NC2=C(C(=O)c3ccccc32)C1c1ccc(O)cc1 (stereo unspecified) | 1.6
O=C(Nc1ccc(F)cc1F)C(=S)NC1CCCCC1 | -0.8
COCCCNC(=O)c1sc2cc(Cl)ccc2c1Cl | 0.13
CCOC(=O)c1c(CN2CCOCC2)oc2ccc(OC)cc12 | 3.5*
SMILES | Dicer inh
COc1cc2c(cc1OC)C(c1ccc(Cl)cc1Cl)NC(=O)C2 (stereo unspecified) | 2.8
O=S(=O)(Nc1ccc(C(F)(F)F)cn1)c1ccc(-c2ccccn2)s1 | -0.93
COc1cc(C2c3c(oc4ccccc4c3=O)C(=O)N2c2nncs2)ccc1O (stereo unspecified) | -0.34
CN(C)/C=N/S(=O)(=O)c1ccccc1 | 1.1
Cc1c2c(=O)n(-c3nc4ccccc4s3)nc-2cc(O)n1CCc1c[nH]c2ccccc12 | 1.5
CCC(C)Nc1nc2c(c(=O)n(C)c(=O)n2C)n1CC(O)COc1ccccc1 (stereo unspecified) | -1.4
CS(=O)(=N/C=C(\C#N)C(=O)c1ccc(Cl)cc1)c1ccc(OC(=O)c2ccc(Cl)cc2)cc1 (stereo unspecified) | -1.1
Cc1cc(C)n(CC(=O)Nc2ccc(Br)cc2)c(=O)n1 | -0.05
COc1ccc(OC)c(C(=O)c2ccc(N)cc2)c1 | 1.9
CCc1cc2c(=O)c(-c3nc4ccccc4[nH]3)coc2c(CN(CC)CC)c1O | 0.96
O=S(=O)(c1cc(C(F)(F)F)ccn1)c1cccs1 | 0.49
Cc1ccc(OCCSc2n[nH]c3nc4ccccc4n23)cc1 | 6.2*
O=C(O)CC(C(=O)O)c1c[nH]c2ccccc12 (stereo unspecified) | 0.21
c1ccc2c(c1)NC(c1ccc3c(c1)CCO3)n1cccc1-2 (stereo unspecified) | 3.4*
O=C1C2C3C=CC(C3)C2C(=O)N1c1cccc(N2C(=O)C3C4C=CC(C4)C3C2=O)n1 (stereo unspecified) | 12
O=C(O)C1C2C=CC(O2)C1C(=O)NCc1ccncc1 (stereo unspecified) | -0.98
Cn1c2c(c(=O)n(C)c1=O)C(c1ccc(Br)cc1)C1=C(N2)c2ccccc2C1=O (stereo unspecified) | -0.07
CC1=C(C(=O)OCCOc2ccccc2)C(c2ccc(C)s2)C2=C(CCCC2=O)N1 (stereo unspecified) | -0.76
COCc1cc(C)nc2sc(C(=O)N3CCCC3)c(N)c12 | 3.9*
O=c1c2ccccc2c(-c2ccccc2)nn1CN1CCCC1 | 0.21
O=C1CC(c2ccccc2)CC(=O)N1c1ccc(Oc2ccc(Cl)cc2)cc1 | -0.44
Cc1nc2c(cnn2-c2ccccc2)c(=O)n1NC(=O)Nc1ccc(Cl)c(Cl)c1 | 4.7*
Cc1cc(N2CCOCC2)nc(N2CCOCC2)n1 | 0.53
CCOc1cc(C2c3c(oc4ccc(C)cc4c3=O)C(=O)N2Cc2ccc(OC)cc2)ccc1O (stereo unspecified) | 3.1*
CC1=C(C(=O)OCC2CCCO2)C(c2coc3ccc(Cl)cc3c2=O)C2=C(CC(C)(C)CC2=O)N1 (stereo unspecified) | 3.2*
SMILES | Dicer inh
Cc1ccccc1-n1c(=S)[nH]c2sc(-c3ccccc3)cc2c1=O | 2.5
Cn1c(=O)c2c(ncn2CC(=O)N2CCCCC2)n(C)c1=O | 0.77
CCCOC(=O)CSc1nc(C)cc(C)c1C#N | 1
Nc1ccc(-c2nc3c(Cl)cccc3[nH]2)cc1 | 1.7
CCOC(=O)C1=C(C)NC2=C(C(=O)CC(c3ccccc3)C2)C1c1cccc2ccccc12 (stereo unspecified) | 0.44
CCOC(=O)c1cccc(C(=O)Oc2ccccc2)n1 | 6.2*
